Here are results for five compounds from PubChem BioAssay.

Assay [1] in a line: small molecules captured by biotinylated probe aFSTL3 – biochemical, small-molecule microarray, fluorescence 635/667, stem cell growth factor project, primary screen (AID 1064).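 Also: measures binding of the biotinylated anti-FSTL3 antibody to printed compounds.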 The note with it: higher = more signal.
The nature of assay [2]: binders from COS7 lysate, DM2A8 probe, primary screen, torsin A project, cell lysate, small-molecule microarray, fluorescence 635/667 (AID 1065). Particulars: higher = more signal, COS7 lysate expressing mutant human TOR1A.
Assay [3] can be described thus: small molecules captured by biotinylated probe aFGF2 – biochemical, small-molecule microarray, fluorescence 635/667, stem cell growth factor project, primary screen (AID 1067).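 Also: measures binding of biotinylated aFGF2 protein to printed compounds on slides; z-score merges feature fluorescence and signal-to-noise across triplicate slides.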 Particulars: higher = more signal.
A short description of assay [4]: small molecules captured by biotinylated probe aFGF10 – biochemical, small-molecule microarray, fluorescence 635/667, stem cell growth factor project, primary screen (AID 1071).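 Also: score merges 667 nm spot intensity and signal to noise from triplicate slides.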 The note with it: higher = more signal.
Assay [5] concerns the target Neurogenic locus notch homolog protein 2 (Homo sapiens) (UniProt Q04721). The assay is described as follows: small molecules binding Notch2 protein – biochemical, small-molecule microarray, 635 nm fluorescence, stem cell growth factors, primary screen (AID 1073). Particulars: higher = more signal.
Assay [6] has as its target Pro-neuregulin-1, membrane-bound isoform (Homo sapiens) (UniProt Q02297). The assay is described as follows: small molecules binding neuregulin-1 protein – biochemical, small-molecule microarray, fluorescence 635/667, psychiatric disease protein project, primary screen (AID 1075).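 Also: score combines 667 nm spot fluorescence with signal to noise.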 The note with it: NRG1 binding, 635 nm fluorescence, higher = more signal.
The test system of assay [7] is Neuregulin-1 EGF-like domain. The assay can be described thus: small molecules binding NRG1 EGF domain – biochemical, small-molecule microarray, 635 nm fluorescence, primary screen (AID 1081).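 Also: binding of the protein to compounds printed on small-molecule microarray slides.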 The note with it: higher = more signal.
A short description of assay [8]: FRG1 expression reporter modulators in myotubes – cell-based, C2C12 myotubes, firefly/Renilla luciferase, luminescence, FRG1 inhibition for FSHD, primary screen (AID 1084). The note with it: FRG1 promoter luciferase, higher = more signal, called active from +8 up or from −8 down.
A short description of assay [9]: small molecules captured by biotinylated probe aFST – biochemical, small-molecule microarray, fluorescence 635/667, stem cell growth factor project, primary screen (AID 1086).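 Also: score merges 667 nm fluorescence with signal-to-noise of each printed compound spot.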 Particulars: higher = more signal.
The nature of assay [10]: binders of probe aHhip on microarray, primary screen, stem cell growth factor project, biochemical, small-molecule microarray, fluorescence 635/667 (AID 1087).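 Also: score merges spot fluorescence at 667nm with spot signal to noise ratio.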 Particulars: higher = more signal.
Assay [11] has as its system PRMT1 (protein arginine N-methyltransferase 1). The assay is described as follows: small molecules binding arginine methyltransferase PRMT1 – biochemical, small-molecule microarray, 635 nm fluorescence, primary screen (AID 1088).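 Also: binding of Prmt1 protein to compounds spotted on small-molecule microarray slides.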 Particulars: higher = more signal.
A short description of assay [12]: growth effects on S. cerevisiae YJM789 – YJM789 clinical isolate, OD600, 24 h, basal, primary screen (AID 1089).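 Also: growth of clinical yeast isolate S. cerevisiae YJM 789 seeded 1000 cells per well; test concentration not given here.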 The note with it: higher = more signal, called active from +8 up or from −8 down.
Assay [13] in a line: S. pombe growth modifiers, basal conditions – strain 972, OD600, 24 h, no modulator, primary screen (AID 1090).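 Also: basal condition with compound alone and no growth modifier present; test concentration not given here.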 The note with it: S. pombe 972 growth, higher = more signal, called active from +8 up or from −8 down.
Assay [14] can be described thus: budding yeast growth modifiers under rapamycin – strain BY4716, OD600, 96 h, primary screen (AID 1091). Also: test concentration not given here. The note with it: S. cerevisiae BY4716 + rapamycin, higher = more signal, called active from +8 up or from −8 down.
The target in assay [15] is Torsin-1A-interacting protein 2 (Homo sapiens) (UniProt Q8NFQ8). The assay is described as follows: small molecules binding lysate-expressed LULL1 – cell lysate, human LULL1 lysate, 635/667 nm fluorescence, primary screen (AID 1092).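 Also: probe is lysate of COS7 cells overexpressing human LULL1; score merges per-feature 667 nm fluorescence with signal-to-noise.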 Particulars: small-molecule microarray, hLULL1 lysate binding, 635 nm fluorescence; higher = more signal.
Torsin-1A-interacting protein 2 (Homo sapiens), sequence (Q8NFQ8 whole entry, looked up): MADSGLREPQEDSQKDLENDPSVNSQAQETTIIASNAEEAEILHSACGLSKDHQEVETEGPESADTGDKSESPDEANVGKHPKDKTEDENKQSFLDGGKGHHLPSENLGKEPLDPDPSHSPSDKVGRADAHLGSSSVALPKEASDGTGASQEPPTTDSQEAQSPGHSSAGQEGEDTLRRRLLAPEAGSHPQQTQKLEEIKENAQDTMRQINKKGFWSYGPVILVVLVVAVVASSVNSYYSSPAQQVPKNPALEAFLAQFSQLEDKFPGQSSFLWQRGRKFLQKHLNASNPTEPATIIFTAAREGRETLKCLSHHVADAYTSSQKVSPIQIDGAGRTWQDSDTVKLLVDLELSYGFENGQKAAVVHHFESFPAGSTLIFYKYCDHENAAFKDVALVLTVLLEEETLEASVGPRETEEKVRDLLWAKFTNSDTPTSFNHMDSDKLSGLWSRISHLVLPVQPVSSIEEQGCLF
The nature of assay [16]: optical density change of DRC41 E. coli – strain DRC41, OD650, 24 h, E. coli filamentation project, primary screen (AID 1093).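 Also: MC1000 strain lacking acrAB efflux and sulA so SOS filamentation is blocked; test concentration not given here.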 The note with it: E. coli DRC41 growth, higher = more signal, called active from +8 up or from −8 down.
A short description of assay [17]: probe aLefty2 binding to arrayed compounds – biochemical, biotinylated probe, 635/667 nm fluorescence, primary screen (AID 1094).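 Also: score merges spot fluorescence near 667 nm with spot signal-to-noise ratio.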 The note with it: small-molecule microarray, higher = more signal.
In assay [18] the test system is Noggin (protein binding on small-molecule microarray). The assay can be described thus: small molecules binding Noggin protein – biochemical, 635/667 nm fluorescence, primary screen (AID 1095).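 Also: score merges 667 nm feature fluorescence with signal to noise over triplicate slides.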 Particulars: 635 nm fluorescence, higher = more signal.
The target of assay [19] is Neurogenic locus notch homolog protein 3 (Homo sapiens) (UniProt Q9UM47). The assay is described as follows: small molecules binding NOTCH3 protein – biochemical, 635/667 nm fluorescence, primary screen (AID 1096). Particulars: small-molecule microarray, 635 nm fluorescence, higher = more signal.
A short description of assay [20]: probe aEGFR binding to arrayed compounds – biochemical, biotinylated probe, 635/667 nm fluorescence, primary screen (AID 1097).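 Also: probe is a biotinylated anti-EGFR antibody binding compounds printed on slides; score combines fluorescence near 667 nm and signal to noise of each spot.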 The note with it: small-molecule microarray, higher = more signal.

Active and inactive are the calls of the source.

Neurogenic locus notch homolog protein 2 (Homo sapiens), sequence (Q04721 whole entry, looked up, canonical isoform): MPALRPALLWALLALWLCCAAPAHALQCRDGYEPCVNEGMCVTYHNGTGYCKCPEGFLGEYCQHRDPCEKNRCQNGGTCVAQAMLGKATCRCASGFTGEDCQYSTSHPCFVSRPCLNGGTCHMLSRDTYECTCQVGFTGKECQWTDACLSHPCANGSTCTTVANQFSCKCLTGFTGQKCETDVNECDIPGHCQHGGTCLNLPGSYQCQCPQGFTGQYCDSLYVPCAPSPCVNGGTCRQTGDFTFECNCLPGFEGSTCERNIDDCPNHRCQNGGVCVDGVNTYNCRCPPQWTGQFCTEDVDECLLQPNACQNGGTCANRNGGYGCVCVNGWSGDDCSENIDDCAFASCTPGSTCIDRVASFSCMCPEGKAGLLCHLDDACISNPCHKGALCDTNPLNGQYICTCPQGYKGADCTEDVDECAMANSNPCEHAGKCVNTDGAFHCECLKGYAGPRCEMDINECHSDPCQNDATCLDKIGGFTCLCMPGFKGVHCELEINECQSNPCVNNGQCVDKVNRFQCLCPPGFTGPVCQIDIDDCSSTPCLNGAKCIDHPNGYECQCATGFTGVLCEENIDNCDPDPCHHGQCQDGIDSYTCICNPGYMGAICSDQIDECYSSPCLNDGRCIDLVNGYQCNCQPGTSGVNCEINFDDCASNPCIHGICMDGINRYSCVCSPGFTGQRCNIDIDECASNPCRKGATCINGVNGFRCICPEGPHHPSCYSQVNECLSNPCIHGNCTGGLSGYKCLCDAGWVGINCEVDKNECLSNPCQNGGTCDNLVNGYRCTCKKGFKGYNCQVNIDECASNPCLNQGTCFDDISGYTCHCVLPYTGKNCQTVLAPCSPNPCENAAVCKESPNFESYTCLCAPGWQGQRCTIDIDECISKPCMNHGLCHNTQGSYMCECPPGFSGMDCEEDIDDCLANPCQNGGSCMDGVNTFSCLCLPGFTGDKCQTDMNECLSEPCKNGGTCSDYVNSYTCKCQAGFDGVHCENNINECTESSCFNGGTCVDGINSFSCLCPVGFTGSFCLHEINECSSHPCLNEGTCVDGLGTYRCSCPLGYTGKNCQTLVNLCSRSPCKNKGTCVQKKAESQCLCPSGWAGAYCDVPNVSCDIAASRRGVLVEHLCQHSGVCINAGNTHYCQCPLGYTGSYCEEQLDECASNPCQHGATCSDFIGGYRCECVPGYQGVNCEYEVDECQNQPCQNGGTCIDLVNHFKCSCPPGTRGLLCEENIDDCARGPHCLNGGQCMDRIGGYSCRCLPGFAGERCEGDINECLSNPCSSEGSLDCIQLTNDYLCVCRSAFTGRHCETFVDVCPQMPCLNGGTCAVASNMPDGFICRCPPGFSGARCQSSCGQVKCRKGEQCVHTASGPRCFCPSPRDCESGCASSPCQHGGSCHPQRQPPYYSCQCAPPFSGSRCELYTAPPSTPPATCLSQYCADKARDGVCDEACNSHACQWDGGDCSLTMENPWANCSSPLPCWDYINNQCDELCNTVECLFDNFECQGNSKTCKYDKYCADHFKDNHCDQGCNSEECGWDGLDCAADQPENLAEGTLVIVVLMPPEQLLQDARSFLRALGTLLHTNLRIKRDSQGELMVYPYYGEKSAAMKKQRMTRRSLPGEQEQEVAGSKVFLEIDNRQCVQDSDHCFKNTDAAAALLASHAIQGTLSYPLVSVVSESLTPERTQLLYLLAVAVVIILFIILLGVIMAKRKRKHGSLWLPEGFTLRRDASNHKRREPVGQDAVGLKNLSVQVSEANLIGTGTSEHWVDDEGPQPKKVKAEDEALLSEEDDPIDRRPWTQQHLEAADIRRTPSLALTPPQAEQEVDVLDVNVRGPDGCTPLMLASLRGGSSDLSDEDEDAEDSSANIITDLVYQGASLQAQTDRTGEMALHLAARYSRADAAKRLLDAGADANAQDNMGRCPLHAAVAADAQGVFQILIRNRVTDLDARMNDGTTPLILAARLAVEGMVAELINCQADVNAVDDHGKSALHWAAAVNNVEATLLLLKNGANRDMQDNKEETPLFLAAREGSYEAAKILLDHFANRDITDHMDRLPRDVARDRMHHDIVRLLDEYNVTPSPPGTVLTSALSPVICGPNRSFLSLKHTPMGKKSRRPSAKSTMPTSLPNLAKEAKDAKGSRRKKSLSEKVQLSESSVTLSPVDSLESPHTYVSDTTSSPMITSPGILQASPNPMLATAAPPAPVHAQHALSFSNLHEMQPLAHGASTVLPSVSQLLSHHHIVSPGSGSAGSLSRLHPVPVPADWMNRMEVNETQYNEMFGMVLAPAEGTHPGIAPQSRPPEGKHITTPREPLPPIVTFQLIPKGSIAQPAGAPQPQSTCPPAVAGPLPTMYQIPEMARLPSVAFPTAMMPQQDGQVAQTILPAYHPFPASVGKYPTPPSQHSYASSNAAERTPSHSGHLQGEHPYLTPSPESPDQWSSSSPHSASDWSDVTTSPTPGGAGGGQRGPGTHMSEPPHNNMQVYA
Pro-neuregulin-1, membrane-bound isoform (Homo sapiens), sequence (Q02297 whole entry, looked up, the tested form may be a part, canonical isoform): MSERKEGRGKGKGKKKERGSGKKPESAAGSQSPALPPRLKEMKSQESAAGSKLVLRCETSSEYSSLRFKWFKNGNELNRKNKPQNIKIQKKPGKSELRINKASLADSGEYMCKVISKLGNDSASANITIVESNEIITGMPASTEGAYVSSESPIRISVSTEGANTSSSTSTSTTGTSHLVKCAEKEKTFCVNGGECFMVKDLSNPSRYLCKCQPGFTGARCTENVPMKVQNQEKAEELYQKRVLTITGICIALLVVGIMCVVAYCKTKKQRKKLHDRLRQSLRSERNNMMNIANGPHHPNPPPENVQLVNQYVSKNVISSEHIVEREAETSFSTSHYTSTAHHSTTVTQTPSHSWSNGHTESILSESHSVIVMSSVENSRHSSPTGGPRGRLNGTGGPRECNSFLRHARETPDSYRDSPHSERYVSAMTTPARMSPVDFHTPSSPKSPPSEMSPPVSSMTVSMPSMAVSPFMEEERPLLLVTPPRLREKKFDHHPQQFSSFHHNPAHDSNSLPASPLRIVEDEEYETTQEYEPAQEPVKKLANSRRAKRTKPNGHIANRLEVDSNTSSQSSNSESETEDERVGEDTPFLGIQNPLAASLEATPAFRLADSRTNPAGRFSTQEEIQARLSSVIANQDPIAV

Turning to `Cc1ccc(F)cc1S(=O)(=O)N[C@@H]1CCN(Cc2cccc3[nH]ccc23)C1`, the composite z-score in assay [1] is 1.05; in assay [2], 0.871; in [3], -0.0894; in assay [4], 0.513; in assay [5], 0.37; in assay [6], 1.38. The composite z-score in assay [7] was 0.379; in [9], -0.0112; in assay [10], -0.0994; in assay [11], 0.317; in [15] it was -0.466; in [17], -0.0728. Besides, the composite z-score was determined as 0.586 in assay [18], 0.56 in assay [19] and 0.137 in assay [20]. Further, the z-score is -0.762 (inactive) in [8]; 0.84 (inactive) in assay [12]; -1.02 (inactive) in [13]; -0.639 (inactive) in [14]; -0.833 (inactive) in assay [16].

For `COCCOC(=O)N1C(=O)[C@@]2(c3cc(C#CCC(C(=O)OC)C(=O)OC)ccc31)[C@H](C(=O)NC[C@H](O)c1ccccc1)[C@H]1C(=O)O[C@H](c3ccccc3)[C@H](c3ccccc3)N1[C@@H]2c1ccc(O)cc1`, the composite z-score was -0.0562 in [1]; 0.498 in assay [2]; -0.0647 in assay [3]; 0.954 in [4]; 0.269 in assay [5]; 1.01 in [6]. Moreover, the composite z-score in assay [7] is 1.28; in [9], 1.04; in assay [10], 0.213; in assay [11], 1.36; in [15], 2.78; in assay [17], -0.0845. In addition, the composite z-score in assay [18] is -1.08; in assay [19], 0.687; in [20] it was -0.0828. The z-score in assay [8] was -0.81 (inactive); in assay [12] it was 1.05 (inactive); in assay [13], 1.37 (inactive); in assay [14], 0.174 (inactive); in assay [16], -0.377 (inactive).

As to `C=CCC(OC(C)=O)[C@@H]1[C@@H](N(Cc2ccc(-c3cccc(C(F)(F)F)c3)o2)C(=O)c2ccc(C)cc2)c2cc(OCCCO)ccc2N1C(=O)Cc1ccc(OC)cc1` (stereo not given in full), the composite z-score in assay [1] was 0.002; in assay [2], -0.315; in [3], -0.0639; in assay [4] it was 0.0732; in assay [5] it was -0.489; in assay [6] it was -0.0798. The composite z-score was -0.986 in assay [7]; 0.382 in assay [9]; 0.0373 in [10]; -0.118 in assay [11]; -0.639 in assay [15]; -0.131 in assay [17]. The composite z-score in assay [18] is -0.0236; in assay [19], -0.0141; in assay [20] it was -0.0828. For the same compound, the z-score in assay [8] was -0.287 (inactive); in assay [12], 0.9 (inactive); in assay [13], 0.145 (inactive); in assay [14], 0.0453 (inactive); in [16], 1.34 (inactive).

With `CC(C)C(=C=CC[C@@H](O)c1cccc(OCCO)c1)C[C@@H](O)c1ccccn1`, the composite z-score is -0.437 in assay [1]; -0.0934 in assay [2]; -0.147 in assay [3]; 0.815 in [4]; -0.553 in assay [5]; -0.253 in [6]. For the same compound, the composite z-score in assay [7] was 0.125; in [9] it was -0.0246; in assay [10] it was -0.137; in [11], 0.504; in assay [15] it was 1.26; in assay [17], -0.283. The composite z-score was 0.38 in assay [18], 0.603 in assay [19] and -0.161 in assay [20]. Moreover, the z-score in assay [8] is 1.35 (inactive); in assay [12] it was -0.282 (inactive); in assay [13], -0.361 (inactive); in assay [14] it was -0.419 (inactive); in [16] it was 0.379 (inactive).

As to `C[C@]1(C(=O)NCC(F)(F)F)c2ccccc2C(=O)N(Cc2ccccc2)[C@H]1c1ccc(CO)cc1`, the composite z-score in assay [1] was 0.472; in [2], -1.34; in assay [3], -0.167; in assay [4] it was -0.358; in assay [5], -1.52; in assay [6], 0.794. Besides, the composite z-score in assay [7] was 0.711; in assay [9], -0.0961; in assay [10] it was -0.0003; in assay [11], -0.604; in assay [15], 1.57; in assay [17] it was -0.0478. Also, the figures for the composite z-score in [18], in assay [19] and in assay [20] were -1.45, -1.21 and -0.162, respectively. Moreover, the z-score in assay [8] is -1.48 (inactive); in assay [12] it was 0.724 (inactive); in assay [13] it was 0.645 (inactive); in [14], -0.0993 (inactive); in [16] it was 0.855 (inactive).
